In PubChem BioAssay AID1053144 (Broad Institute, 2014):
Among all 3,400 compounds or so, about 160 (4.7%) were called active.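 Rule for the calls: active = fitted curve reaches 30% activation at a concentration no higher than the top valid tested dose, luminescence rising; inconclusive = no clear call, values can overlap the other calls; inactive = signal moving opposite to the expected increase, plus the rest.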 Not all results are given here. Entries with a potency or affinity are not part of this list.

Test: Wnt/beta-catenin signaling activators, dose response, cell-based, iPS-derived NPC, luciferase, Wnt3a, cherry-pick (AID 1053144);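 note: Wnt3a stimulus is conditioned medium from Wnt3a-transfected mouse L cells at 5% in well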
Settings: NPC TCF/LEF luciferase reporter, Wnt3a EC25, 24 h; series mostly up to 26 µM

activation, inactive:
COc1ccccc1C1CC(c2cccs2)=Nc2ccccc2S1 (centres undefined)
COc1ccc2oc(C(=O)Nc3ccc(C)cn3)c(C)c2c1
COc1ccc(/C=N/Nc2nc3ccccc3o2)cc1O
COc1cc(/C=N/Nc2ccccn2)ccc1O
Nc1[nH]n(-c2ccccc2)c(=O)c1N=Nc1ccccc1[N+](=O)[O-]
COCCNC(=O)c1ccc2c(Cl)c3c(nc2c1)CCC3
CCOC(=O)c1c(C)[nH]c(C(=O)OCc2ccccc2)c1C
CCOC(=O)c1c(C)[nH]c(C(=O)OCC(=O)c2ccccc2)c1C
CCOC(=O)N1CCC(N2CCCC(C(=O)c3cc(F)ccc3OC)C2)CC1 (centres undefined)
COc1ccc(N2CCN(c3ccc(NC(=O)/C=C\C(=O)O)cc3)CC2)cc1
Cc1ccc(-c2nn(-c3ccccc3)cc2C=O)o1
O=C(NCc1cccnc1)C(=O)Nc1nc2ccccc2s1
OCC1(CCOc2ccccc2)CCN(Cc2ccccc2C(F)(F)F)CC1
Nc1ccc2nc(NC(=O)C3CCCCC3)sc2c1
Cc1cc(/C=N/NC(=O)c2ccccc2F)c(C)n1-c1ccccc1
COc1ccc(CN2C(=O)c3cccc4cccc(c34)C2=O)cc1
COc1ccc(N2C(=O)c3ccccc3C2O)cc1 (centres undefined)
O=C(c1cc2cc(F)ccc2[nH]1)N1CCc2ccccc21
Cc1ccc(-c2nc3ccsc3c(=O)o2)cc1
Cc1ccnc2ccc(-c3nc4ccccc4o3)cc12
COc1ccc(C2CC(=O)N(C)c3ccccc3S2)cc1OC (centres undefined)
Clc1cccc(-c2ccc3ncnc(NCc4cccs4)c3c2)c1
O=c1cc(-c2ccccc2)oc2ccc(Cl)cc12
O=c1cc(-c2ccc3c(c2)OCCO3)oc2ccc(Cl)cc12
C/C(=N/NC(=O)c1ccco1)c1ccc(NC(=O)c2ccc(F)cc2)cc1
Cc1ccccc1-c1nnc(-c2cccc3ccccc23)o1
Cc1cccc(-c2nnc(-c3cccc4ccccc34)o2)c1
Nc1ccc(-c2nnc(-c3ccc(N)cc3)o2)cc1
Cc1ccc(NC(=O)N2CCC(c3ccccc3)C2)cc1C (centres undefined)
CCc1cc(C(=O)Cc2nc3ccccc3[nH]2)c(O)cc1O
O=C(Cc1nc2ccccc2[nH]c1=O)c1ccccc1
CCc1ccc(C(=O)COC(=O)c2ccccc2OC)cc1
COc1ccc(-c2nnc(SCC(C)C)o2)cc1
COc1ccc(-c2nnc(SCC(=O)Nc3cccc(Cl)c3)o2)cc1
Cc1onc(C(=O)Nc2sc3c(c2C#N)CCCC3)c1[N+](=O)[O-]
Cc1cc(NC(=O)c2cccc(F)c2)ncc1NC(=O)c1ccco1
O=C(/C=C/C=C/c1ccccc1)c1ccco1
Cc1ccc(N/C=C/C(=O)c2ccco2)c(O)c1
Cc1ccnc(NC(=O)c2cc3cc(F)ccc3s2)c1
CC(C)NC(=O)c1cc(-c2cccs2)on1
Cc1ccc(NC(=O)c2cc(-c3cccs3)on2)cc1C
CCc1cc(CNC(=O)CCc2nnc(CCCc3ccccc3)o2)on1
O=C(NC(=O)c1ccc(F)cc1F)Nc1ccc(Cl)cc1
Nc1ccc(O)c2c(=O)cc(-c3ccccc3Cl)oc12
CCCOc1ccc(-c2csc3nc[nH]c(=O)c23)cc1
COc1ccc2cc(CCNC(=O)c3cccs3)c(=O)[nH]c2c1
COc1ccc2[nH]c(-c3ccccc3)cc2c1
Cc1ccc(CONC(=O)c2ccc(C)cc2)cc1
Nc1ccc(N=Nc2ccccc2)c(N)n1
COc1ccc(N=Nc2ccc(N)nc2N)cc1
CCOC(=O)C1(Cc2ccccc2)CCCN(C(=O)COc2ccccc2OC)C1 (centres undefined)
Cn1c(SCC(=O)c2ccccc2)nnc1-c1ccccn1
Cn1c(SCc2ccccc2F)nnc1-c1ccccn1
Cc1ccc(NC(=O)C(=O)NCCCN2CCCC2=O)cc1
COc1ccc2oc(=O)c(-c3nc4ccccc4o3)cc2c1
COc1cccc2cc(-c3nc4ccccc4o3)c(=O)oc12
N/C(=N\OC(=O)c1cccs1)c1ccc(Cl)cc1
O=C(Nc1ccccc1)Nc1nnc(-c2ccccc2)s1
COc1ccc(C(C(=O)NC2CCCC2)n2c(C3CCN(C(C)=O)CC3)nc3ccccc32)cc1 (centres undefined)
c1ccc2c(c1)Cc1cc3ccccc3nc1-2
O=C(O)c1ccc2c(c1)C(=O)N(c1ccc(C(=O)OCC(=O)c3ccccc3)cc1)C2=O
O=C(/C=C/c1ccc(N2CCOCC2)cc1)c1ccccc1
CCC(C)C(=O)Nc1nc2ccc(OC)cc2s1 (centres undefined)
CC(=O)Nc1nonc1NC(=O)c1ccc(C(C)(C)C)cc1
CCCCn1c(CN2CCN(C(=O)OCC)CC2)nc2c1c(=O)n(C)c(=O)n2C
Fc1ccccc1-c1nc(-c2ccccc2)no1
Cc1ccc(-c2noc(-c3ccccc3F)n2)cc1
Cc1ccc(OCc2cc(C(=O)NCC(C)(C)N3CCOCC3)no2)cc1C
NC(=O)CSc1nnc(NC(=O)c2ccc3ccccc3c2)s1
CC1CCN(C(=O)CSc2nc3ccccc3s2)CC1
NC(=O)c1c(NC(=O)c2ccccc2)sc2c1CCC2
CC1CCC2(CC1)NC(=O)N(CC(=O)Nc1sc3c(c1C(N)=O)CCC3)C2=O (centres undefined)
CN1CCN(c2ccc(NC(=O)c3ccc(-c4ccccc4F)o3)cc2)CC1
CCn1c(SCC(=O)c2ccccc2)nnc1-c1cnccn1
Cn1c(SCC(=O)c2ccccc2)nnc1-c1ccc(O)cc1
O=C(Nc1nnc(C2CCCCC2)s1)c1cccs1
Cc1ccnc(N/C=C/C(=O)c2ccc(Br)cc2)c1
Nc1ccc(-c2nc3ccc([N+](=O)[O-])cc3[nH]2)cc1
Cc1nc2ccc(-c3nc4cc(N)ccc4o3)cc2[nH]1
CCCOc1ccc(C(=O)Nc2ccc3c(c2)OCO3)cc1
CC1CCC(NC(=O)c2cccn2C)CC1 (centres undefined)
C=C(C)CNC(=O)CCc1nnc(Cc2cccc(C(F)(F)F)c2)o1
O=C(COc1ccc2c(c1)OCO2)Nc1ccccc1F
O=C(NCC(c1ccco1)N1CCCC1)c1cc(=O)[nH]c2ccccc12 (centres undefined)
O=C(O)c1ccccc1SCc1cn2cc(Cl)ccc2n1
CCOC(=O)/C(=C/c1ccc(OC(=O)c2ccncc2)cc1)C(C)=O
CN1CCSc2ccc(C(=O)Nc3ccc(Cl)cc3)cc21
COc1ccc(NC(=O)c2ccc3c(c2)N(C)CCS3)cc1
Cc1ccc2c(c1)c1c(n2C)-c2[nH]ncc2CC1
COC(=O)c1nn(-c2ccc(C)cc2)c2nnc(Cc3ccccc3)c(=O)n12
COC(=O)c1ccc(NC(=O)c2ccco2)cc1
O=C(Nc1ccc(Cl)cc1)c1ccco1
COc1ncccc1-c1nnn(-c2ccccc2)n1
CC(=O)NC(CC(=O)NNC(=O)COc1c(C)cccc1C)c1ccccc1 (centres undefined)
Cc1cc(NC(=O)c2ccccc2)ncc1NC(=O)c1ccco1
CSc1nccc(N/N=C/c2ccccc2)n1
O=C(NC1CCCCC1)c1cc(-c2cccs2)on1
O=C(NCc1cccs1)c1cc(-c2ccc(O)cc2)on1
O=c1c2ccccc2oc2ccc(NCCCn3ccnc3)cc12
O=C(NC1CCCC1)c1cc(-c2ccc(Cl)cc2)on1
COc1ccc(C(=O)c2c[nH]c(C(=O)NCCCn3ccnc3)c2)cc1
O=C(c1cc(-c2ccccc2)on1)N1CCCCCC1
CC(C)(C)c1cccc(N/C(=C\C(=O)c2ccccc2)c2ccccc2)c1
CC(=O)c1ccc(OCc2ccccc2)c(C)c1O
O=C(Nc1nnc(-c2ccco2)s1)C1CC1
COc1cccc(N=c2oc3ccccc3cc2-c2nc3ccccc3[nH]2)c1
O=C(Nc1ccc(Br)cn1)c1ccc(Cl)s1
Cc1cc(C(=O)Nc2ccc(Br)cn2)sc1C
CC(=O)c1cc(F)ccc1OCC(=O)Nc1ccc2c(c1)OCO2
O=S(=O)(c1cccs1)N1CCCc2cccc(O)c21
COc1cccc(OCc2cc(C(=O)N3CCN(c4ccccc4OC)CC3)no2)c1
O=C(O)COn1c(-c2ccccc2)nc2ccc([N+](=O)[O-])cc21
Cc1ccnc(SCc2cc(=O)c(OC(=O)c3ccc(Br)o3)co2)n1
O=C(/C=C/c1cc2ccccc2o1)c1ccccc1O
O=C(/C=C/c1ccccc1)NC(=O)c1ccccc1O
O=C(/C=C/c1ccc2c(c1)OCO2)c1ccc[nH]1
COc1ccc(/C=C/C(=O)c2cc3c(cc2N)OCO3)cc1
O=C(N/N=C/c1ccc(N2CCOCC2)cc1)c1cccs1
CCc1sc(C(=O)N2CCc3ccccc32)cc1C
CC(C)[C@H](NC(=O)OCc1ccccc1)C(=O)OCC(=O)c1ccccc1
COc1cc(/C=C/C(=O)N2C(=O)c3cccc(N)c3C2=O)cc(OC)c1OC
COc1ccc(NC(=O)c2cc3ccccc3cc2O)cc1
COc1cc2ccccc2cc1C(=O)Nc1ccc(O)cc1
Cc1cnc(C(=O)Nc2ccc(C(C)C)cc2)cn1
Cc1ccc(NC(=O)c2ccccc2NC(=O)Cc2ccccc2)cc1
Cc1cc(C)n(-c2nnc3c4ccccc4n(C)c3n2)n1
O=C(Nc1ccc2c(c1)OCO2)c1ccc(CO)cc1
CCOC(=O)CSc1nc2ccccc2c(=O)n1NC(=O)c1ccccc1
c1cncc(CSc2ccc(-c3ccc4c(c3)OCO4)nn2)c1
